Measurements as given in PubChem BioAssay (NCI).
About 79,000 compounds went through this panel and 15% of them were active in at least one assay; those are over-represented in the sample as a whole. A number with no mark means an inactive call. Calls of active or inactive are those of the source. Rule as the data show it: active = growth inhibition above about 70%; inactive = the rest.

Legend:
[1] = NCI Yeast Anticancer Drug Screen. Data for the rad50 strain (AID 155);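 also: 0% = growth of vehicle-only cultures of the same strain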; settings: S. cerevisiae rad50 strain growth inhibition; at 50.0 µM; active compounds read high
How it was run: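 Compounds were tested on a yeast strain with an engineered DNA damage repair alteration; the reported value is growth inhibition normalised to vehicle treatment.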

[2] = NCI Yeast Anticancer Drug Screen. Data for the mec2-1 strain (AID 157); settings: S. cerevisiae mec2-1 strain, at 50.0 µM, active compounds read high
How it was run: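 Growth inhibition is read against vehicle-treated controls after compound exposure of the mec2-1 yeast strain, which is defective in DNA damage repair or cell cycle control.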

[3] = NCI Yeast Anticancer Drug Screen. Data for the cln2 rad14 strain (AID 165);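 also: 0% = growth equal to vehicle treated cultures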; settings: S. cerevisiae cln2 rad14 strain, at 50.0 µM, active compounds read high
How it was run: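 Growth inhibition, relative to vehicle-treated controls, is the read-out. The test organism is a yeast strain with defined genetic alterations, cln2 rad14.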

[4] = NCI Yeast Anticancer Drug Screen. Data for the bub3 strain (AID 167); settings: S. cerevisiae bub3 mutant strain, at 50.0 µM, active compounds read high
How it was run: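 Growth of a checkpoint-deficient yeast mutant is measured after compound exposure. Values represent inhibition relative to vehicle.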

[5] = NCI Yeast Anticancer Drug Screen. Data for the mlh1 rad18 strain (AID 175); settings: S. cerevisiae mlh1 rad18 strain growth inhibition; at 50.0 µM; active compounds read high
How it was run: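 Cells of a genetically altered yeast strain, deficient in DNA damage repair, were treated with compound. Their growth was then compared with that of vehicle-treated cultures to give inhibition.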

[6] = NCI Yeast Anticancer Drug Screen. Data for the sgs1 mgt1 strain (AID 161);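 also: 0% = growth of cultures given vehicle only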; settings: S. cerevisiae sgs1 mgt1 strain, at 50.0 µM, active compounds read high
How it was run: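 Yeast cells carrying a defined DNA-repair defect were exposed to test compounds. Growth inhibition was measured relative to vehicle-treated controls.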

Structure (SMILES)	growth inhibition [1]	growth inhibition [2]	growth inhibition [3]	growth inhibition [4]	growth inhibition [5]	growth inhibition [6]
ICc1nc2ccccc2[nH]1	15.6%	-3.6%	-1.75%	-14.5%	6.1%	–
O=C(O)C(O)(c1ccccc1)c1ccsc1 (stereo not given)	4.45%	2.15%	-28.9%	1.95%	8.8%	–
C[CH2][Sn]([CH2]C)([S]c1nc(O)cc(=O)[nH]1)[S]c1nc(O)cc(=O)[nH]1	32.5%	41.9%	7.9%	21.9%	25.1%	–
O=NNc1cccc(NN=O)n1	47.2%	-22.8%	-2.75%	-26.5%	-3.15%	–
O=[As](O)(O)CC(Br)CBr (stereo not given)	5.5%	12%	-7.3%	41.1%	-3.4%	–
CCOP(=O)(OCC)C(O)C(C)C (stereo not given)	3.5%	16.9%	-19.8%	7.5%	0.35%	–
COC(=O)C1c2cc(OC)c(OC)cc2C(=O)N2CCc3cc4c(cc3C12)OCO4 (stereo not given)	15.8%	-14.8%	12.1%	-3.3%	9.2%	–
C1=CC2C=CC(C=C1)[PH+]2c1ccccc1.[C-]#[O+].[C-]#[O+].[C-]#[O+].[C-]#[O+].[C-]#[O+].[Cr] (stereo not given)	-30.4%	2.1%	21.4%	-2.15%	-9.35%	–
CC[O-].CC[O-].O=C([CH-]C(=O)c1ccccc1)c1ccccc1.O=C([CH-]C(=O)c1ccccc1)c1ccccc1.[Ti+4]	34.3%	30.9%	–	52.7%	26.1%	29.1%
CCCCCC1(C(C)C)C(=O)NC(=O)NC1=O	3.1%	8.65%	15.3%	-0.6%	6.35%	–
O=C(c1ccccc1)P(C(=O)c1ccccc1)C(=O)c1ccccc1	10.9%	-5.7%	-75.7%	-0.05%	-5.1%	–
N#CC(C#N)=Cc1cccc(F)c1	37%	25.2%	15.6%	20.2%	31.9%	–
CCCCOP(=O)(/C=C/c1cccs1)OCCCC	81.2% (active)	37%	7.95%	61.5%	37.1%	–
CC(=O)CC(C)C(=O)O (stereo not given) (tested in a mixture with another compound)	-5.9%	-11%	-6.55%	-5.6%	-20.6%	–
